“And” between values parts separate entries of the source, which are not always exact repeats. Identical values can stand only once. In all, about 1,100 compounds went through this assay and about 160 (15%) were called active. Another 36% or so got no clear call; they are omitted. Calls come from the whole dose curve; as a rule, active = well fitted inhibition curve with a large enough effect; inconclusive = small, poorly fitted or top-dose-only effect; inactive = no such curve, though single readings can be large or run the other way. Only a sample is shown. Where a call stands in place of a potency, no number is given.
Potency is the fitted concentration of half-maximal effect.

Sequence of ATP-dependent DNA helicase Q1 (Homo sapiens) (P46063 whole entry, looked up): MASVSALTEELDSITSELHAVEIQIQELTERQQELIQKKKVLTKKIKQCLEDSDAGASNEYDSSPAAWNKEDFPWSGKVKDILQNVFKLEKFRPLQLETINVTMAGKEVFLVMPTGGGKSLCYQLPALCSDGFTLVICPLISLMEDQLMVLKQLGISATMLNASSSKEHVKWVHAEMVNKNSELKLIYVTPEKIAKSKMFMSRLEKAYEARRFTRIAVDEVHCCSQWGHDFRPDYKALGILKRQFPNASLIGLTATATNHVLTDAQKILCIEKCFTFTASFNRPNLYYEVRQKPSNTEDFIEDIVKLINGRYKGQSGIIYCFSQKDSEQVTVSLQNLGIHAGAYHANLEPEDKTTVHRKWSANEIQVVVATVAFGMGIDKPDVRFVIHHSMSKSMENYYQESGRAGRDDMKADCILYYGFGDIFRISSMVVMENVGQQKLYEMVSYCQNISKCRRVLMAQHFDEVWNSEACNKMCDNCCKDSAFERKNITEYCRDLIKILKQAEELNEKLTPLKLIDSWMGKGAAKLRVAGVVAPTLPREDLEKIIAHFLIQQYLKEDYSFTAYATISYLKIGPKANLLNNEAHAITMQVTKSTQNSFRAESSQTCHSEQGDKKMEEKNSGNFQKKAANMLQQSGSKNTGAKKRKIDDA

The target of this experiment is ATP-dependent DNA helicase Q1 (Homo sapiens) (UniProt P46063). Description: Confirmation qHTS Assay for Inhibitors of RecQ-Like Dna Helicase 1 (RECQ1) - Round 2 Cherry Picks. Note: nearly all actives have a fitted effect of over 50% in size. The following applies: recombinant RECQ1 DNA unwinding, red fluorescence; series mostly up to 119 µM. The source says:
Survival of cells and the faithful propagation of the genome depend on elaborate mechanisms of detecting and repairing DNA damage. Treatment of advanced cancer relies on radiation therapy or chemotherapy, which kill cancer cells by causing extensive DNA damage. It is often found, that cancer cells develop resistance to therapy through enhanced activity of DNA repair functions; this has led to an increased interest in developing drugs that interfere with DNA repair, which could sensitize cancer cells to conventional therapy. This validation qHTS assay pertains to human RECQ1, which is important in resolving abnormal DNA structures formed during replication or homologous recombination. Shutting down the expression of RECQ1 leads to chromosomal instability and higher radiation sensitivity in cultured cells. […] The validation assay was a fluorescence quenching based kinetic qHTS for RECQ1 Helicase DNA unwinding. The activity was measured as ATP-dependent separation of a 20-bp DNA duplex extended by 30-nt single-stranded tails (forked duplex). The forked DNA substrate was tagged with rhodamine fluorophore (carboxytetramethyl rhodamine, TAMRA) and BHQ-2 (Black Hole Quencher 2) dark quencher. Strand separation results in an increase in the fluorescence of TAMRA (excitation 525 nm, emission 598 nm). This substrate construct operates in a red-shifted region where very few compound library members have been noted to fluoresce (PubChem AIDs 593 and 594). An additional feature of the assay is the inclusion of 2.5 ug/ml poly (dIdC), to reduce interference by compounds such as DNA intercalators, a major source of false inhibitors. NIH Chemical Genomics Center [NCGC] NIH Molecular Libraries Probe Centers Network [MLPCN] MLPCN Grant: MH087284-01 Assay Submitter (PI): Opher Gileadi, Structural Genomics Consortium, University of Oxford
Three uL of reaction buffer (25 mM Tris-HCl (pH 8.0), 5 mM NaCl, 2 mM MgCl2, 1mM DTT, 0.01% Tween- 20, and 2.5 ug/ml poly(dI-dC), including enzyme (50 nM RECQ1T1), were dispensed into a 1536-well Greiner black assay plate via solenoid-valve based nanoliter dispensers. Compounds (23 nl each in columns 5-48) and control (23 nl each in column 2 as dose-response) were transferred via a Kalypsys pintool equipped with a 1536-pin array. The plates were incubated for 15 min at room temperature, and then 1 ul of substrates (200 nM DNA and 2 mM ATP, final concentrations) was added to start the reaction. The plate was transferred into a ViewLux high-throughput CCD imager where the reaction progress was measured in a discontinuous kinetic mode (two reads spaced 2 hours apart, with intermediate room temperature incubation of the covered assay plate) by using standard red-fluorescence optics (excitation filter 525 nm, emission filter 598 nm). Enzyme-free and vehicle (DMSO) controls were included for signal normalization.
In the case of `CCC(c1nnnn1Cc1ccco1)N(Cc1cc2cc(OC)ccc2[nH]c1=O)C1CCCCC1` (stereo not drawn), the Potency result was “inactive”. Consider `COc1cccc(NC(=S)C(C#N)=C2N(C)c3ccccc3N2C)c1`, for which the Potency entry is “inactive”. In the case of `COc1c(O)cc2oc(-c3ccc(O)c(O)c3)cc(=O)c2c1O` it was 4.47 µM (active) and 2 µM (active); in that of `O=C(CSc1ccc(-c2ccco2)nn1)NCc1ccc2c(c1)OCO2`, “inactive”. On to `CCCCOC(=O)c1ccc(NC(c2ccc(C)cc2)P(=O)(OC)OC)cc1` (stereo not drawn), for which the Potency result was “inactive”. In the case of `COC(=O)Cc1cc(=O)n(-c2nc3ccccc3s2)[nH]1` it was “inactive”.

With `Cc1cccc(-n2nc3c(c2NC(=O)c2ccc(Br)o2)CSC3)c1C`, the Potency result was “inactive”. On to `c1ccc2c(NC3C4CC5CC(C4)CC3C5)nc(N3CCOCC3)nc2c1` (stereo not drawn), for which the Potency result is “inactive”. With `NC1=NC(=O)C(Cc2cccc(Cl)c2Cl)S1` (stereo not drawn) the entry was “inactive”; with `CC(Oc1cccc(NC(=O)c2cccs2)c1)C(=O)c1ccccc1` (stereo not drawn), “inactive”. For the molecule `CC(C)C1N=C2c3ccccc3N=C(SCC(=O)c3ccc(O)c(O)c3)N2C1=O` (stereo not drawn), the Potency is 3.16 µM (active).

Regarding `O=C(NCCCN1CCCCCC1)c1ccc(N2CCCC2=O)cc1`, the Potency result is “inactive”. For the molecule `CCC(C)Cn1c(O)cc2nn(-c3nc4ccccc4s3)c(=O)c-2c1C` (stereo not drawn), the Potency entry was “inactive”. In the case of `O=C1c2ccccc2C(=O)N1Cc1cc(-c2ccccc2Cl)no1` it was “inactive”; in that of `COc1ccc(OCC(=O)Nc2nnc(-c3ccco3)s2)cc1`, “inactive”; in that of `COc1ccc(NC(=O)CSc2nc(NS(=O)(=O)c3ccc(C)cc3)cc(=O)[nH]2)cc1`, “inactive”. Regarding `COc1cc(C(=O)NCc2nnc(SCC(=O)Nc3nc4ccc(C)cc4s3)o2)cc(OC)c1OC`, the Potency entry is “inactive”. In the case of `COCCNC(=O)Nc1ccc2nc(-c3ccco3)c(-c3ccco3)nc2c1` it was “inactive”. In the case of `CC(C)Cn1c(N)c(C(=O)NCc2cccs2)c2nc3ccccc3nc21` it was “inactive”.

In the case of `CCc1cc(C(c2ccccc2OC)N2CCOCC2)c(NC(=O)c2ccccc2)s1` (stereo not drawn), the Potency result was “inactive”. Take `COc1ccc(Cl)cc1C(=O)NNC(=S)NC(=O)/C=C/c1ccco1`: the Potency entry was “inactive”. In the case of `Oc1ccc(N=Cc2sc3ccccc3c2Cl)cc1` it was “inactive”; in that of `COc1ccc2[nH]c3c(C)c4cc[n+](C)cc4c(C)c3c2c1`, 2.51 µM (active). `Cc1ccc(Cc2cnc(N)s2)o1`: the Potency entry is “inactive”. For `COC(C(=O)Nc1ccc(S(=O)(=O)Nc2ccc(C)c(C)c2)cc1)c1ccccc1` (stereo not drawn), the Potency entry is “inactive”. With `O=C(NCCN1C(=O)S/C(=C\c2cccnc2)C1=O)c1ccc(S(=O)(=O)N2CCCC2)cc1` the entry was “inactive”; with `O=C(CN1CCN(c2ccc(O)cc2)CC1)Nc1cc(S(=O)(=O)N2CCOCC2)ccc1Cl`, “inactive”. On to `CN1C(=O)/C(=C/c2ccco2)SC1=Nc1cccc(C(=O)O)c1`, for which the Potency result is “inactive”.

In the case of `CCN(CC)c1ccc2oc(=O)c(C)nc2c1`, the Potency was 50.1 µM (active). Consider `CCc1ccc2nc3sc(C(=O)Nc4nnc(CC)s4)c(N)c3cc2c1`, for which the Potency was 39.8 µM (active). In the case of `COc1ccc(/C(N)=N/OC(=O)CCCc2ccccc2)cc1` it was “inactive”; in that of `Cc1ccnc2nc(C(=O)Nc3nnc(-c4ccccc4)o3)nn12`, “inactive”; in that of `Oc1c(C=Nc2cccc3nsnc23)ccc2ccccc12`, 39.8 µM (active).

The values are drawn from PubChem BioAssay AID504841 (National Center for Advancing Translational Sciences (NCATS), 2011).
